Results on 6 compounds are retold here after PubChem BioAssay (EPA / NIEHS).

Settings in all cases: mRNA level, 48 h; actives raise or lower the signal
Read-out in test [1]: ABC Transporter (ABCC2), ABCC2 (gene 1244)
Kind of test: LTEA_HepaRG_ABCC2: Life Technologies and Expression Analysis (LTEA) Assay for ABC Transporter (ABCC2) using HepaRG (AID 2283464). A digest of the protocol:
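HepaRG, 48 h post-plating; serum-free induction medium; cpd 8-pt, 100 uM top, half-log, 0.5% DMSO, duplicate, 48 h. Readout: ABCC2 mRNA by qRT-PCR, norm. ACTB/GAPDH/POLR2A. Bidirectional fit vs DMSO baseline.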

Read-out in test [2]: Broad substrate specificity ATP-binding cassette transporter ABCG2 (Homo sapiens) (UniProt Q9UNQ0)
Kind of test: LTEA_HepaRG_ABCG2: Life Technologies and Expression Analysis (LTEA) Assay for ABC Transporter (ABCG2) using HepaRG (AID 2283465). The method in brief:
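Differentiated HepaRG cells in serum-free induction medium were exposed for 48 h, in duplicate, to eight half-log concentrations up to 100 uM in 0.5% DMSO. ABCG2 mRNA was measured by TaqMan qRT-PCR, normalized to ACTB, GAPDH and POLR2A, and fitted bidirectionally versus DMSO.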

Read-out in test [3]: ATP-citrate lyase (ACLY), ACLY (gene 47)
Kind of test: LTEA_HepaRG_ACLY: Life Technologies and Expression Analysis (LTEA) Assay for ATP-citrate lyase (ACLY) using HepaRG (AID 2283466). The method in brief:
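Differentiated human HepaRG cells in serum-free induction medium exposed 48 h, in duplicate, to eight half-log concentrations from 100 uM top in 0.5% DMSO; ACLY mRNA measured by qRT-PCR, normalized to ACTB, GAPDH, POLR2A, fitted bidirectionally versus DMSO.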

Read-out in test [4]: Peroxisomal acyl-coenzyme A oxidase 1 (ACOX1) gene, ACOX1 (gene 51)
Put plainly: LTEA_HepaRG_ACOX1: Life Technologies and Expression Analysis (LTEA) Assay for Peroxisomal acyl-coenzyme A oxidase 1 (ACOX1) gene using HepaRG (AID 2283467). A digest of the protocol: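 Differentiated human HepaRG cells were exposed in duplicate for 48 h in serum-free induction medium to eight half-log concentrations up to 100 uM in 0.5% DMSO. ACOX1 mRNA was then quantified by TaqMan qRT-PCR, normalized to ACTB, GAPDH and POLR2A.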

Read-out in test [5]: Alkaline Phosphatase, Placental (ALPP) gene, ALPP (gene 250)
Kind of test: LTEA_HepaRG_ALPP: Life Technologies and Expression Analysis (LTEA) Assay for Alkaline Phosphatase, Placental (ALPP) gene using HepaRG (AID 2283468). The method in brief: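 HepaRG, 48 h plating then 48 h dosing, serum-free induction medium, 0.5% DMSO. 8 conc, half-log, max 100 uM, duplicates. Endpoint: ALPP transcript by qRT-PCR, housekeeping-normalized; gain or loss fitted vs DMSO.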

Read-out in test [6]: Bcl-2 (BAX) gene, BAX (gene 581)
Put plainly: LTEA_HepaRG_BAX: Life Technologies and Expression Analysis (LTEA) Assay for Bcl-2 (BAX) gene using HepaRG (AID 2283470). A digest of the protocol:
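Concentration-response endpoint fitted in both directions relative to 0.5% DMSO vehicle. Human HepaRG cultures receive test chemicals for 48 h at up to 100 uM; BAX mRNA is quantified by qRT-PCR against housekeeping genes.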

Read-out in test [7]: adenosine kinase (ADK) gene, ADK (gene 132)
Kind of test: LTEA_HepaRG_ADK: Life Technologies and Expression Analysis (LTEA) Assay for adenosine kinase (ADK) gene using HepaRG (AID 2283471). The method in brief:
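ADK expression quantified by qRT-PCR, normalised to three housekeeping genes, after 48 h exposure of HepaRG cells to eight concentrations (top 100 uM, half-log steps, duplicate, 0.5% DMSO). Up- or down-regulation fitted relative to vehicle.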

Read-out in test [8]: Alpha-fetoprotein (AFP) gene, AFP (gene 174)
Put plainly: LTEA_HepaRG_AFP: Life Technologies and Expression Analysis (LTEA) Assay for Alpha-fetoprotein (AFP) gene using HepaRG (AID 2283472). A digest of the protocol:
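After a 48 h plating period, cells are moved to serum-free induction medium and dosed in duplicate (100 uM maximum, half-log dilutions, 0.5% DMSO) for another 48 h. Total RNA goes to TaqMan qRT-PCR; AFP signal is housekeeping-normalized.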

Read-out in another test: BCL2L11 (gene 10018)
Put plainly: LTEA_HepaRG_BCL2L11: Life Technologies and Expression Analysis (LTEA) Assay for Bcl-2 (BCL2L11) gene using HepaRG (AID 2283473). The method in brief:
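Read-out is BCL2L11 transcript level by qRT-PCR, normalized to three housekeeping genes and fitted bidirectionally against 0.5% DMSO vehicle. HepaRG cells received chemicals for 48 h in serum-free induction medium, 100 uM down in half-log dilutions.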

Read-out in test [9]: Apolipoprotein A-V (APOA5) gene, APOA5 (gene 116519)
Kind of test: LTEA_HepaRG_APOA5: Life Technologies and Expression Analysis (LTEA) Assay for Apolipoprotein A-V (APOA5) gene using HepaRG (AID 2283474). A digest of the protocol:
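Readout is APOA5 transcript level by qRT-PCR on Fluidigm dynamic arrays, normalized to three housekeeping genes. HepaRG cultures received chemicals for 48 h at up to 100 uM (half-log steps, 0.5% DMSO), with gain or loss scored relative to DMSO.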

Read-out in test [10]: Apoptosis regulator Bcl-2 (Homo sapiens) (UniProt P10415)
Kind of test: LTEA_HepaRG_BCL2: Life Technologies and Expression Analysis (LTEA) Assay for Bcl-2 gene using HepaRG (AID 2283475).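 Also: BCL2 transcript by TaqMan qRT-PCR normalised to ACTB GAPDH and POLR2A.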 A digest of the protocol: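 Expression change of BCL2 mRNA in HepaRG after 48 h dosing, quantified by TaqMan qRT-PCR against three endogenous controls. Concentration-response used eight points up to 100 uM, vehicle 0.5% DMSO.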

Read-out in test [11]: Bcl-2 (BID) gene, BID (gene 637)
Kind of test: LTEA_HepaRG_BID: Life Technologies and Expression Analysis (LTEA) Assay for Bcl-2 (BID) gene using HepaRG (AID 2283476). The method in brief: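 Gain or loss of BID expression is fitted relative to 0.5% DMSO vehicle. Human HepaRG liver cells received a 48 h chemical exposure over an eight-point concentration range.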

Read-out in the next test: Caspase-3 (Homo sapiens) (UniProt P42574)
Put plainly: LTEA_HepaRG_CASP3: Life Technologies and Expression Analysis (LTEA) Assay for cysteine-aspartic acid protease (CASP3) using HepaRG (AID 2283477). The method in brief: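 Read-out is CASP3 mRNA level by TaqMan qRT-PCR in human HepaRG cells after 48 h chemical exposure. Eight half-log concentrations topping at 100 uM were tested in 0.5% DMSO; gain or loss was fitted relative to DMSO.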

Read-out in test [12]: Cytochrome P450 (CYP24A1), CYP24A1 (gene 1591)
Put plainly: LTEA_HepaRG_CYP24A1: Life Technologies and Expression Analysis (LTEA) Assay for Cytochrome P450 (CYP24A1) using HepaRG (AID 2283478). A digest of the protocol:
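HepaRG, 48 h chemical exposure, 8-pt half-log CRC from 100 uM, 0.5% DMSO vehicle, duplicates. Endpoint: CYP24A1 mRNA by Fluidigm TaqMan qRT-PCR, normalized ACTB/GAPDH/POLR2A; gain/loss fit vs DMSO.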

Read-out in test [13]: Cytochrome P450 (CYP1A2), CYP1A2 (gene 1544)
Kind of test: LTEA_HepaRG_CYP1A2: Life Technologies and Expression Analysis (LTEA) Assay for Cytochrome P450 (CYP1A2) using HepaRG (AID 2283479). The method in brief: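 CYP1A2 transcript induction or loss, quantified by Fluidigm qRT-PCR against three housekeeping genes, was fitted bidirectionally against 0.5% DMSO controls. Human HepaRG cells received eight half-log concentrations from 100 uM over 48 h.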

Read-out in test [14]: cysteine-aspartic acid protease (CASP8), CASP8 (gene 841)
Kind of test: LTEA_HepaRG_CASP8: Life Technologies and Expression Analysis (LTEA) Assay for cysteine-aspartic acid protease (CASP8) using HepaRG (AID 2283480). The method in brief: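 Differentiated human HepaRG cells, plated 48 h then switched to serum-free induction medium, were exposed in duplicate for 48 h to 8 half-log concentrations up to 100 uM in 0.5% DMSO. CASP8 mRNA was quantified by qRT-PCR, normalized to ACTB/GAPDH/POLR2A.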

Read-out in test [15]: Cytochrome P450 (CYP2B6), CYP2B6 (gene 1555)
Put plainly: LTEA_HepaRG_CYP2B6: Life Technologies and Expression Analysis (LTEA) Assay for Cytochrome P450 (CYP2B6) using HepaRG (AID 2283481). A digest of the protocol:
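HepaRG cells plated 48 h, switched to serum-free induction medium, then dosed 48 h (8 points, half-log from 100 uM, 0.5% DMSO). RNA isolated; CYP2B6 expression measured by qRT-PCR; gain or loss fitted relative to DMSO.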

Read-out in test [16]: Cytochrome P450 2C19 (Homo sapiens) (UniProt P33261)
Put plainly: LTEA_HepaRG_CYP2C19: Life Technologies and Expression Analysis (LTEA) Assay for CYP2C19 using HepaRG (AID 2283482). The method in brief:
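Transcript levels of CYP2C19 were quantified by qRT-PCR after HepaRG cells were treated for 48 hours with test chemicals up to 100 uM (eight half-log concentrations, 0.5% DMSO vehicle). Gain or loss of signal was fitted relative to DMSO.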

Read-out in the next test: CYP2C8 (gene 1558)
Put plainly: LTEA_HepaRG_CYP2C8: Life Technologies and Expression Analysis (LTEA) Assay for CYP2C8 using HepaRG (AID 2283483). A digest of the protocol:
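Differentiated human HepaRG cells were exposed for 48 h in serum-free induction medium to eight half-log concentrations up to 100 uM in 0.5% DMSO, in duplicate. CYP2C8 mRNA was measured by TaqMan qRT-PCR, normalized to ACTB, GAPDH and POLR2A, and fitted bidirectionally against DMSO.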

Molecules are shown by their SMILES. The source made the active and inactive calls. The calls were made as follows: active = hit-call score of the fitted dose curve at least 0.9, where 1 is the maximum; inactive = score below 0.9.

A word on the AC50: it is the midpoint of the concentration-response curve, whichever way the signal moves.

Apoptosis regulator Bcl-2 (Homo sapiens), sequence (P10415 whole entry, looked up): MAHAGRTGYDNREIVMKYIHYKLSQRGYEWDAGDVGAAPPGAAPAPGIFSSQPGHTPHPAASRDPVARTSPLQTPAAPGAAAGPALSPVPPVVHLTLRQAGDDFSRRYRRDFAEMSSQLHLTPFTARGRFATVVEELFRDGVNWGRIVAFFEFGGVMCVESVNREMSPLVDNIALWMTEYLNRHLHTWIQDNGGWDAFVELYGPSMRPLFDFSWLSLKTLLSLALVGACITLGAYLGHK
Caspase-3 (Homo sapiens), sequence (P42574 whole entry, looked up): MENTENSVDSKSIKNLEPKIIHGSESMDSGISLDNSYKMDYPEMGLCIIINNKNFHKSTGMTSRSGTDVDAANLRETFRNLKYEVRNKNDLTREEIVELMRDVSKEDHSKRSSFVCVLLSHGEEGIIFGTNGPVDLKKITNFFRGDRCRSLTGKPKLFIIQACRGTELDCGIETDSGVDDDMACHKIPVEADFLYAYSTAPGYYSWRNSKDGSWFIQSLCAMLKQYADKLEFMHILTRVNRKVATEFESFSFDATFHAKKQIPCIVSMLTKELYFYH
Cytochrome P450 2C19 (Homo sapiens), sequence (P33261 whole entry, looked up): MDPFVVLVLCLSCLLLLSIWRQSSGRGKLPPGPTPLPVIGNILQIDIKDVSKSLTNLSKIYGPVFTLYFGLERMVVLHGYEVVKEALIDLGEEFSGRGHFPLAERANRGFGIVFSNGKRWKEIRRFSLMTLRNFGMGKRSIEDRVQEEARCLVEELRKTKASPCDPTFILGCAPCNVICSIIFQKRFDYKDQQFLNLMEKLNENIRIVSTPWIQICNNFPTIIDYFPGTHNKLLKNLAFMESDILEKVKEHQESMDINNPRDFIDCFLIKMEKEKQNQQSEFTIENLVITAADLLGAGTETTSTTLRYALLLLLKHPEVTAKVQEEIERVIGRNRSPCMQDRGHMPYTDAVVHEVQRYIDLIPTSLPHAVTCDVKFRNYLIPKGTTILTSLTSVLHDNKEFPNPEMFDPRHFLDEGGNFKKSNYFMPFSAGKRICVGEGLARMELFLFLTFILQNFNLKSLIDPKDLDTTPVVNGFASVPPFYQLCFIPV
Broad substrate specificity ATP-binding cassette transporter ABCG2 (Homo sapiens), sequence (Q9UNQ0 whole entry, looked up): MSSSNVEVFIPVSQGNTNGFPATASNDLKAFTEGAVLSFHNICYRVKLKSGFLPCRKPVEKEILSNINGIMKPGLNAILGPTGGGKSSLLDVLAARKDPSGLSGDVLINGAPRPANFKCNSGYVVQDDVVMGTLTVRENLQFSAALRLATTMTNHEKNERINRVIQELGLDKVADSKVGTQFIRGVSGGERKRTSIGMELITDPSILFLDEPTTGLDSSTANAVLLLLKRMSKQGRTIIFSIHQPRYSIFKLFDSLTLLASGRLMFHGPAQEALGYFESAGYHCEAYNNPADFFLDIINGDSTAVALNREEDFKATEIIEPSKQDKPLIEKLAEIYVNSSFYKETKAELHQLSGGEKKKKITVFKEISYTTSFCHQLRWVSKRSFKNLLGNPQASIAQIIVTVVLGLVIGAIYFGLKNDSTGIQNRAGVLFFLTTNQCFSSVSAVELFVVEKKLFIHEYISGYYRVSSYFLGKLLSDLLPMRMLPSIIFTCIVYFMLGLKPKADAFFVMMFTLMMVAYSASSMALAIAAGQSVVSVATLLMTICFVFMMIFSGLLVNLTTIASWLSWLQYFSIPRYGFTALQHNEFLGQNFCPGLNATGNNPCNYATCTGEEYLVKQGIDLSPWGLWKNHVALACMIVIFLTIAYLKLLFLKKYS

As to `CCOc1ccc(C(C)(C)COCc2cccc(Oc3ccccc3)c2)cc1`, the AC50 in test [1] is 24.6 µM (active); in test [2] it was 2.64 µM (active); in test [13] it was 28 µM (active); in test [15] it was 0.63 µM (active); in test [16] it was 4.25 µM (active); with CYP2C8 (gene 1558), 3.05 µM (active). The call in test [3], in test [4], in test [5], in test [6], in test [7] and in test [8] was inactive. The compound was classed as inactive (with BCL2L11 (gene 10018); in test [9]; in [10]; in test [11]; with Caspase-3 (Homo sapiens); in [12]). Moreover, the compound was classed as inactive in test [14].

For the compound `c1ccc(OP(Oc2ccccc2)Oc2ccccc2)cc1`, the result in [1], in test [2], in [3], in test [4], in test [5] and in test [6] was inactive. Moreover, the compound was classed as inactive (in test [7]; in test [8]; with BCL2L11 (gene 10018); in test [9]; in test [10]; in [11]). Also, the compound was called inactive (in the test with Caspase-3 (Homo sapiens); in [12]; in [13]; in test [14]; in [15]; in [16]). The outcome in the test with CYP2C8 (gene 1558) was inactive.

With `CCNc1nc(Cl)nc(NC(C)(C)C)n1`, the AC50 in test [1] is 4.01 µM (active); in test [5], 9.92 µM (active); in [13] it was 32.1 µM (active); in [15] it was 1.01 µM (active); in test [16] it was 2.46 µM (active); with CYP2C8 (gene 1558), 2.37 µM (active). Besides, the outcome in test [2], in [3], in [4], in test [6], in test [7] and in [8] was inactive. In addition, the result (with BCL2L11 (gene 10018); in test [9]; in test [10]; in test [11]; with Caspase-3 (Homo sapiens); in test [12]) was inactive. Also, the outcome in test [14] was inactive.

As for `O=P1(N(CCCl)CCCl)NCCCO1` (centres undefined), the call in [1], in [2], in test [3], in test [4], in [5] and in test [6] was inactive. Moreover, the call (in test [7]; in [8]; in the test with BCL2L11 (gene 10018); in test [9]; in test [10]; in [11]) was inactive. Moreover, the call (with Caspase-3 (Homo sapiens); in test [12]; in test [13]; in test [14]; in [16]; with CYP2C8 (gene 1558)) was inactive. Moreover, in test [15], the half-maximal activity concentration (AC50) is 50 µM (active).

In the case of `CCOS(=O)(=O)OCC`, the compound was classed as inactive in test [1], in test [2], in [3], in test [4], in test [5] and in test [6]. Further, the outcome (in [7]; in [8]; with BCL2L11 (gene 10018); in test [9]; in test [10]; in test [11]) was inactive. Also, the outcome (with Caspase-3 (Homo sapiens); in test [12]; in test [13]; in test [14]; in [15]; in test [16]) was inactive. In addition, the result in the test with CYP2C8 (gene 1558) was inactive.

Take `CCC1(c2ccccc2)C(=O)N=C(O)NC1=O` (centres undefined): the call in test [1], in test [2], in test [3], in [4], in [5] and in [6] was inactive. Besides, the compound was called inactive (in [7]; in [8]; with BCL2L11 (gene 10018); in test [9]; in test [10]; in [11]). In addition, the result (with Caspase-3 (Homo sapiens); in [12]; in [13]; in test [14]) was inactive. For the same compound, the AC50 in test [15] is 34.7 µM (active); in [16] it was 63.6 µM (active); with CYP2C8 (gene 1558), 50 µM (active).
